Test results: PubChem BioAssay AID1159580 (chemical genetic matrix, 2015)
Where “and” joins values, the source holds several entries; their conditions need not be identical. Equal entries are not always repeated. Among all 5,500 compounds or so, about 2,000 (36%) were called active. Inconclusive results (about 18%) are left out. Cut-off read from the data, not from the text of the source: active = normalized growth mostly below about 0.91 (no sharp cut-off); inconclusive = no clear call, values can overlap the other calls; inactive = mostly above about 0.92. This is one part of the list.

Test: chemical genetic growth profiling, strain panel (AID 1159580);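 note: tested at 20 µM; growth read once vehicle control cultures reached saturation at 30 °C; 1 = growth at the plate median or of vehicle wells; lower values mean less growth of the strain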
Conditions: S. cerevisiae deletion strains, growth OD

Measured: normalized growth

NCC(N)C(=O)c1ccccc1 (stereo not drawn)
inactive: locus YAL013W, strain DEP1, stronger effect = lower value 1.01 | locus YAL021C, strain ccr4, stronger effect = lower value 0.979 | locus YAL026C, strain drs2, stronger effect = lower value 1.06 | locus YAL030W, strain snc1, stronger effect = lower value 1.02 | locus YBL061C, strain skt5, stronger effect = lower value 1.03 | locus YBR009C, strain hhf1, stronger effect = lower value 1.04 | locus YBR021W, strain FUR4, stronger effect = lower value 0.993 | locus YBR023C, strain chs3, stronger effect = lower value 1.02 | locus YBR171W, strain sec66, stronger effect = lower value 1.04 | locus YBR229C, strain ROT2, stronger effect = lower value 1.01 | locus YBR231C, strain swc5, stronger effect = lower value 1.02 | locus YBR279W, strain paf1, stronger effect = lower value 1.03 | locus YCL011C, strain gbp2, stronger effect = lower value 1.02 | locus YCL016C, strain dcc1, stronger effect = lower value 1.01 | locus YCL029C, strain bik1, stronger effect = lower value 0.995 | locus YCL061C, strain MRC1, stronger effect = lower value 1.03 | locus YCL069W, strain vba3, stronger effect = lower value 1.02 | locus YCR088W, strain abp1, stronger effect = lower value 1.02 | locus YDL005C, strain med2, stronger effect = lower value 1.03 | locus YDL035C, strain GPR1, stronger effect = lower value 1.02 | locus YDL040C, strain nat1, stronger effect = lower value 1.02 | locus YDL074C, strain BRE1, stronger effect = lower value 1.01 | locus YDL101C, strain DUN1, stronger effect = lower value 1.01 | locus YDL185W, strain tfp1, stronger effect = lower value 1 | locus YDL192W, strain arf1, stronger effect = lower value 1.01 | locus YDR001C, strain nth1, stronger effect = lower value 1.01 | locus YDR069C, strain doa4, stronger effect = lower value 1.02 | locus YDR101C, strain arx1, stronger effect = lower value 0.997 | locus YDR137W, strain rgp1, stronger effect = lower value 1.03 | locus YDR150W, strain NUM1, stronger effect = lower value 1.01 | locus YDR159W, strain sac3, stronger effect = lower value 1.05 | locus YDR162C, strain NBP2, stronger effect = lower value 1.02 | locus YDR195W, strain ref2 1.01 | locus YDR297W, strain sur2, stronger effect = lower value 1.02 | locus YDR318W, strain mcm21, stronger effect = lower value 1.01 | locus YDR334W, strain swr1, stronger effect = lower value 1.02 | locus YDR335W, strain msn5, stronger effect = lower value 1.03 | locus YDR388W, stronger effect = lower value 0.998 | locus YDR392W, strain spt3, stronger effect = lower value 0.962 | locus YDR502C, strain sam2, stronger effect = lower value 0.988 | locus YEL003W, strain gim4, stronger effect = lower value 1.04 | locus YEL037C, strain rad23, stronger effect = lower value 1.03 | locus YEL061C, strain CIN8 (second series), stronger effect = lower value 1.03 | locus YEL061C, strain CIN8, stronger effect = lower value 1.01 | locus YER015W, strain faa2, stronger effect = lower value 1.03 | locus YER016W, strain bim1, stronger effect = lower value 1.03 | locus YER110C, stronger effect = lower value 1 | locus YER111C, strain swi4, stronger effect = lower value 1.03 | locus YER155C, strain BEM2 (second series), stronger effect = lower value 0.99 | locus YER155C, strain BEM2, stronger effect = lower value 1.01 | locus YER167W, strain BCK2, stronger effect = lower value 1.01 | locus YFR010W, strain ubp6, stronger effect = lower value 1.03 | locus YGL078C, strain dbp3, stronger effect = lower value 1.02 | locus YGL086W, strain mad1, stronger effect = lower value 0.999 | locus YGL167C, strain pmr1, stronger effect = lower value 1.03 | locus YGL173C, strain kem1, stronger effect = lower value 1.06 | locus YGL227W, strain vid30, stronger effect = lower value 1.02 | locus YGL240W, strain doc1, stronger effect = lower value 1.01 | locus YGL248W, strain PDE1, stronger effect = lower value 1.02 | locus YGL253W, strain hxk2, stronger effect = lower value 1.05 | locus YGR135W, strain pre9, stronger effect = lower value 1 | locus YGR229C, strain SMI1, stronger effect = lower value 1.02 | locus YGR252W, strain gcn5, stronger effect = lower value 0.96 | locus YHR013C, strain ard1, stronger effect = lower value 1.04 | locus YHR027C, strain rpn1, stronger effect = lower value 1.04 | locus YHR030C, strain SLT2, stronger effect = lower value 1.01 and 0.973 | locus YHR079C, strain IRE1 (second series), stronger effect = lower value 1 | locus YHR079C, strain IRE1, stronger effect = lower value 0.97 | locus YHR094C, strain hxt1, stronger effect = lower value 0.996 | locus YHR129C, strain ARP1, stronger effect = lower value 1.01 | locus YHR142W, strain chs7, stronger effect = lower value 1.05 | locus YHR200W, strain rpn10, stronger effect = lower value 0.999 | locus YIL066C, strain RNR3, stronger effect = lower value 1.01 | locus YIL073C, strain SPO22, stronger effect = lower value 0.986 | locus YIL125W, strain kgd1, stronger effect = lower value 1 | locus YIR030C, strain dcg1, stronger effect = lower value 1 | locus YJL092W, strain hpr5, stronger effect = lower value 1.03 | locus YJL095W, strain BCK1 (second series), stronger effect = lower value 1.03 | locus YJL095W, strain BCK1, stronger effect = lower value 1.02 and 0.963 | locus YJL115W, strain asf1, stronger effect = lower value 1.03 | locus YJL129C, strain trk1, stronger effect = lower value 1.04 | locus YJL134W, strain LCB3, stronger effect = lower value 1.01 | locus YJL154C, strain vps35, stronger effect = lower value 1.02 | locus YJL164C, strain tpk1, stronger effect = lower value 1.03 | locus YJL166W, strain qcr8, stronger effect = lower value 1.02 | locus YJL168C, strain set2, stronger effect = lower value 1.01 | locus YJL187C, strain SWE1 (second series), stronger effect = lower value 1 | locus YJL187C, strain SWE1, stronger effect = lower value 1.05
